Results on 35 compounds are retold here after PubChem BioAssay.

The source made the active and inactive calls.

In one test the target is NADPH oxidase 4 (Homo sapiens) (UniProt Q9NPH5). The test can be described thus: compounds shifting NOX4 Amplex Red fluorescence – cell-based, HEK293-NOX4, tetracycline-induced, NOX inhibitor project, primary screen (AID 1160). The conditions noted are these: HEK293-NOX4, Amplex Red H2O2 fluorescence, 45 min; higher = more signal, called active from +8 up or from −8 down.
Chain of NADPH oxidase 4 (Homo sapiens) (Q9NPH5 whole entry, looked up): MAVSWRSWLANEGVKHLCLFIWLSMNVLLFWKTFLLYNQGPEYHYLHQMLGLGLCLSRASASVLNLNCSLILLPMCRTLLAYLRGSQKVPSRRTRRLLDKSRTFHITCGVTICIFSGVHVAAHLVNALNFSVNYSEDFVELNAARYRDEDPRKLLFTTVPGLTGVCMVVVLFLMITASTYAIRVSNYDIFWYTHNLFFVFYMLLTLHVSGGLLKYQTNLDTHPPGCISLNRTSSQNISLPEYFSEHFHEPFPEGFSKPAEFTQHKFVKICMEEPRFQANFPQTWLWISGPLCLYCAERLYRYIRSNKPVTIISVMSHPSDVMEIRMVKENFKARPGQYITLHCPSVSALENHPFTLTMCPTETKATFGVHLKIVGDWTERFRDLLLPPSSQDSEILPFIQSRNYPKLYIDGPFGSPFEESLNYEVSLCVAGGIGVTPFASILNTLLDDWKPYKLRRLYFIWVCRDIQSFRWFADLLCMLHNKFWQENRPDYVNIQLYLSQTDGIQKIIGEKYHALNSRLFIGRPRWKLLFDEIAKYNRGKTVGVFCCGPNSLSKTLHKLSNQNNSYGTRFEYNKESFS
Take `C=C(CCCC)/C(=C/C[C@H](OC(C)=O)c1cccc(OCCO)c1)c1cc(C(=O)OC)ccc1OC`: the z-score is 1.02 (inactive). Same read-out and setting: the result for `C=CCNC(=O)[C@H]1[C@@H]2C(=O)O[C@@H](c3ccccc3)[C@@H](c3ccccc3)N2[C@@H](c2ccccc2OCCO)[C@]12C(=O)N(C(=O)OCCOC)c1ccccc12` reads 0.676 (inactive); that for `O=C1OCCC/C=C\[C@H]2OC34C=CCN(Cc5ccccc5)C(=O)[C@H]3N(CCCCCO)C(=O)[C@@H]4C12` (stereo partly specified), 0.487 (inactive); that for `CC(C)(C)OC(=O)CC[C@]1(C(=O)N2CCOCC2)N=C(c2ccc(OCCCO)cc2)O[C@H]1c1ccccc1CN=[N+]=[N-]`, 0.181 (inactive). Regarding `CCCC=C(CCC)[C@@H](NC(=O)c1ccco1)c1ccc(C(=O)OC)cc1`, the z-score is 1.46 (inactive). `COC(=O)c1c(CC[C@@H](CO)NC(=O)N[C@@H](Cc2ccccc2)Cn2cc(-c3cncn3C)nn2)oc(C(C)=O)c1C(=O)OC`: the z-score is -2.01 (inactive). Regarding `COC(=O)[C@@]1(Cc2ccc(OC)cc2)[C@H]2c3cc(C(=O)N(C)C)n(Cc4ccsc4Br)c3C[C@H]2CN1C(=O)c1ccccc1`, the z-score is 0.536 (inactive). The same measure, in the same setting: next, `C=CCC(OC(C)=O)[C@@H]1[C@@H](N(Cc2ccc(-c3ccccc3)cc2)C(=O)c2ccc(-c3ccccc3)cc2)c2cc(OCCCO)ccc2N1C(=O)c1ccc2ccccc2n1` (stereo partly specified): 1.33 (inactive). Turning to `O=C1c2ccccc2[C@](Cc2ccccc2I)(C(=O)O)[C@H](c2ccc(CO)cc2)N1Cc1ccccc1`, the z-score was 0.148 (inactive). Turning to `COCC(=C=CC[C@@H](O)c1cccc(OCCO)c1)C[C@@H](O)COCc1ccccc1`, the z-score is -0.268 (inactive).

Consider `C[N+](C)(C)CCCCCCNC(=O)[C@@H]1C[C@@H]2C(=O)N[C@@H](Cc3ccccc3)C(=O)N2[C@@H]1c1ccc(O)cc1`, for which the z-score was 0.203 (inactive). `COCCOC(=O)N1C(=O)[C@@]2(c3ccccc31)[C@H](c1ccc(OCCO)cc1)N1[C@H](c3ccccc3)[C@H](c3ccccc3)OC(=O)[C@H]1[C@@H]2C(=O)N1CCN(c2ncccn2)CC1`: the z-score is 0.262 (inactive). On the same count and under the same terms, the result for `COCCOC(=O)N1C(=O)[C@@]2(c3cc(C#CCCO)ccc31)[C@H](c1ccccc1OCCO)N1[C@H](c3ccccc3)[C@H](c3ccccc3)OC(=O)[C@H]1[C@@H]2C(=O)N1CCc2cc(OC)c(OC)cc2C1` reads 1.15 (inactive); that for `C=CCC(OC(C)=O)[C@@H]1[C@@H](N(Cc2cc3ccccc3o2)C(=O)Cc2ccc(OC)cc2)c2cc(OCCCO)ccc2N1C(=O)Cc1ccc(OC)cc1` (stereo partly specified), -0.727 (inactive); that for `CC(C)C[C@H]1NC(=O)[C@@]23C(=O)N[C@@H](Cc4ccccc4)C2[C@H](C)[C@@]2(C)O[C@H]2C3/C=C/C/C=C\CNC(=O)[C@@H]2CCCN2C1=O` (stereo partly specified), 1.29 (inactive). The same measure, in the same setting: the result for `COCCOC(=O)N1C(=O)[C@@]2(c3cc(C#CCC(C(=O)OC)C(=O)OC)ccc31)[C@H](c1ccc(OCCO)cc1)N1[C@H](c3ccccc3)[C@H](c3ccccc3)OC(=O)[C@H]1[C@@H]2C(=O)N1CCCCCCC1` reads 0.397 (inactive); that for `COCC(=C=CC[C@@H](O)c1ccc(OCCO)cc1)C[C@@H](O)COCc1ccccc1`, -0.479 (inactive). Same read-out and setting: the result for `COC(=O)[C@@H]1N=C(c2ccc(OCCCO)cc2)O[C@@H]1c1ccccc1CN=[N+]=[N-]` reads 0.827 (inactive); that for `C=C(COC)C(=O)CC[C@@H](OC(C)=O)c1ccc(OCCO)cc1`, -0.885 (inactive). Take `O=C(NCCO)C1=C[C@H](Oc2ccccc2I)[C@@H](O)[C@H](NCc2ccc(F)cc2)C1`: the z-score is -0.89 (inactive). `O=C1O[C@@H](c2ccccc2)[C@@H](c2ccccc2)N2[C@@H](c3ccc(OCCO)cc3)[C@]3(C(=O)Nc4ccc(C#CCCO)cc43)[C@@H](C(=O)Nc3nc4ccccc4s3)[C@H]12`: the z-score was 0.868 (inactive). Turning to `NCCCC[C@@H]1NC(=O)[C@H]2C[C@@H](C(=O)O)[C@@H](c3cccc(OCCO)c3)N2C1=O`, the z-score is 0.834 (inactive).

With `COCCOC(=O)N1C(=O)[C@@]2(c3cc(C#CCCO)ccc31)[C@H](C(=O)N1CCc3cc(OC)c(OC)cc3C1)[C@H]1C(=O)O[C@H](c3ccccc3)[C@H](c3ccccc3)N1[C@@H]2c1ccccc1OCCO`, the z-score was 1.7 (inactive).

As to `COC(=O)[C@@]1(Cc2ccccc2)[C@@H]2[C@@H](CC(=O)[C@H]2CC(=O)C(=O)N(C)C)CN1C(=O)c1ccccc1`, the z-score is 0.766 (inactive).

Turning to `O=C1O[C@H](c2ccccc2)[C@H](c2ccccc2)N2[C@H]1[C@@H](C(=O)N1CCN(c3ncccn3)CC1)[C@]1(C(=O)Nc3ccccc31)[C@H]2c1ccc(O)cc1`, the z-score was -1.54 (inactive). The same measure, in the same setting: the result for `CCOC(=O)C1=CC[C@@H](c2ccccc2Cl)N(S(=O)(=O)c2ccc(C)cc2)[C@H]1c1cccc(OC)c1` reads 0.238 (inactive).

For a further test, the target named is NADPH oxidase 5 (Homo sapiens) (UniProt Q96PH1). The test is described as follows: compounds shifting NOX5 Amplex Red fluorescence – cell-based, HEK293-NOX5, NOX inhibitor project, primary screen (AID 1161). The conditions noted are these: HEK293-NOX5, ionomycin, 45 min, higher = more signal.
Chain of NADPH oxidase 5 (Homo sapiens) (Q96PH1 whole entry, looked up): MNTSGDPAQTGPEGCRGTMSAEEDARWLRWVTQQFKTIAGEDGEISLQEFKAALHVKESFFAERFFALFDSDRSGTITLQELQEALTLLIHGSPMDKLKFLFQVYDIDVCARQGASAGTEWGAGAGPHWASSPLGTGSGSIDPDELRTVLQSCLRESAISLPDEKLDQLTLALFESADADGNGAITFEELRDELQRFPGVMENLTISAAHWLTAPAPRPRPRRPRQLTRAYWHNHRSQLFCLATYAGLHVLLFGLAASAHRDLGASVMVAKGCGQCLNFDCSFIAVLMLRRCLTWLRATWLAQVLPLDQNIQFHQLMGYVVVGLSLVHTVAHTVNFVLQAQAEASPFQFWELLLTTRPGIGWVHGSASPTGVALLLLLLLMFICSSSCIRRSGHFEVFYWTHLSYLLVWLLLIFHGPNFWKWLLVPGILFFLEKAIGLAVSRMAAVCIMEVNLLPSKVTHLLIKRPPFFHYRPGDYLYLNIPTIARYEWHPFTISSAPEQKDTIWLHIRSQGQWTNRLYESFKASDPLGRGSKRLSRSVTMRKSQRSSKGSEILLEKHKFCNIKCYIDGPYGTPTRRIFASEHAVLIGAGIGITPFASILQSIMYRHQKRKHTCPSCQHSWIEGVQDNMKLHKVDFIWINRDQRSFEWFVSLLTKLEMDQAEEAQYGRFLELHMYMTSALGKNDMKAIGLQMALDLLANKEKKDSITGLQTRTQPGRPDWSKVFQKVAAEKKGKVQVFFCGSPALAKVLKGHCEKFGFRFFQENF
`Cc1ccccc1C(O)C1C=CC2C(=O)N(c3ccccc3)C(=O)C2N1Nc1ccccc1F` (stereo unspecified): the z-score was -3.71. In the case of `COC(=O)[C@@]1(CCS(=O)(=O)c2ccccc2)N=C(c2ccc(OCCCO)cc2)O[C@H]1c1ccccc1N=[N+]=[N-]`, the z-score was -1.59. For the compound `C=C(CCCC)C(=O)CC[C@H](OC(=O)c1cccnc1)c1ccc(CO)o1`, the z-score was -0.454.

As to `COCCOC(=O)N1C(=O)[C@@]2(c3cc(C#CC4(O)CCCCCC4)ccc31)[C@H](c1ccc(OCCO)cc1)N1[C@H](c3ccccc3)[C@H](c3ccccc3)OC(=O)[C@H]1[C@@H]2C(N)=O`, the z-score was -0.305. Take `CN(C)C(=O)[C@]1(Cc2ccccc2)N=C(c2ccc(OCCCO)cc2)O[C@@H]1c1ccccc1`: the z-score is -1.73.

Consider `COc1ccc(C#Cc2ccc3c(c2)[C@]2(C(=O)N3)[C@H](C(=O)Nc3nc4ccccc4s3)[C@H]3C(=O)O[C@H](c4ccccc4)[C@H](c4ccccc4)N3[C@@H]2c2ccc(OCCO)cc2)cc1`, for which the z-score was -1.04. Take `CCOC(=O)C[C@H]1[C@H](OC(=O)c2ccc(C(=O)c3ccccc3)cc2)[C@@H](NC(=O)c2ccc3ccccc3c2)c2cc(OCCCO)ccc2N1C(=O)c1ccc2ccccc2n1`: the z-score was found to be 1.66. In the case of `CN(C)CCCCNC(=O)[C@H]1C[C@H]2C(=O)N[C@@H](Cc3ccccc3)C(=O)N2[C@H]1c1cccc(OCCO)c1`, the z-score came to 1.43.

For the compound `C=C(CC1([C@@H](NP(=O)(c2ccccc2)c2ccccc2)[C@H]2C[C@@H]2CCN(C(=O)OCC)S(=O)(=O)c2ccc(C)cc2)CC1)c1ccccc1`, the z-score is -3.34. For the compound `C=C(CCCC)/C(=C/C[C@H](OC(C)=O)c1cccc(OCCO)c1)c1cc(C(=O)OC)ccc1OC`, the z-score is -0.963. Take `C=CCNC(=O)[C@H]1[C@@H]2C(=O)O[C@@H](c3ccccc3)[C@@H](c3ccccc3)N2[C@@H](c2ccccc2OCCO)[C@]12C(=O)N(C(=O)OCCOC)c1ccccc12`: the z-score was found to be 0.348. Take `O=C1OCCC/C=C\[C@H]2OC34C=CCN(Cc5ccccc5)C(=O)[C@H]3N(CCCCCO)C(=O)[C@@H]4C12` (stereo partly specified): the z-score stood at 1.76. For `CC(C)(C)OC(=O)CC[C@]1(C(=O)N2CCOCC2)N=C(c2ccc(OCCCO)cc2)O[C@H]1c1ccccc1CN=[N+]=[N-]`, the z-score was -0.476. With `CCCC=C(CCC)[C@@H](NC(=O)c1ccco1)c1ccc(C(=O)OC)cc1`, the z-score turned out to be 1.99. Regarding `COC(=O)c1c(CC[C@@H](CO)NC(=O)N[C@@H](Cc2ccccc2)Cn2cc(-c3cncn3C)nn2)oc(C(C)=O)c1C(=O)OC`, the z-score was -3.3.

Take `COC(=O)[C@@]1(Cc2ccc(OC)cc2)[C@H]2c3cc(C(=O)N(C)C)n(Cc4ccsc4Br)c3C[C@H]2CN1C(=O)c1ccccc1`: the z-score came to 0.316.

In the case of `C=CCC(OC(C)=O)[C@@H]1[C@@H](N(Cc2ccc(-c3ccccc3)cc2)C(=O)c2ccc(-c3ccccc3)cc2)c2cc(OCCCO)ccc2N1C(=O)c1ccc2ccccc2n1` (stereo partly specified), the z-score is 1.17. Consider `O=C1c2ccccc2[C@](Cc2ccccc2I)(C(=O)O)[C@H](c2ccc(CO)cc2)N1Cc1ccccc1`, for which the z-score was determined as 1.71. As for `COCC(=C=CC[C@@H](O)c1cccc(OCCO)c1)C[C@@H](O)COCc1ccccc1`, the z-score was -1.62. `C[N+](C)(C)CCCCCCNC(=O)[C@@H]1C[C@@H]2C(=O)N[C@@H](Cc3ccccc3)C(=O)N2[C@@H]1c1ccc(O)cc1`: the z-score amounted to 0.0921. In the case of `COCCOC(=O)N1C(=O)[C@@]2(c3ccccc31)[C@H](c1ccc(OCCO)cc1)N1[C@H](c3ccccc3)[C@H](c3ccccc3)OC(=O)[C@H]1[C@@H]2C(=O)N1CCN(c2ncccn2)CC1`, the z-score was 0.618. With `COCCOC(=O)N1C(=O)[C@@]2(c3cc(C#CCCO)ccc31)[C@H](c1ccccc1OCCO)N1[C@H](c3ccccc3)[C@H](c3ccccc3)OC(=O)[C@H]1[C@@H]2C(=O)N1CCc2cc(OC)c(OC)cc2C1`, the z-score amounted to 0.0359. As for `C=CCC(OC(C)=O)[C@@H]1[C@@H](N(Cc2cc3ccccc3o2)C(=O)Cc2ccc(OC)cc2)c2cc(OCCCO)ccc2N1C(=O)Cc1ccc(OC)cc1` (stereo partly specified), the z-score was -2.19. Consider `CC(C)C[C@H]1NC(=O)[C@@]23C(=O)N[C@@H](Cc4ccccc4)C2[C@H](C)[C@@]2(C)O[C@H]2C3/C=C/C/C=C\CNC(=O)[C@@H]2CCCN2C1=O` (stereo partly specified), for which the z-score amounted to 0.968.

As for `COCCOC(=O)N1C(=O)[C@@]2(c3cc(C#CCC(C(=O)OC)C(=O)OC)ccc31)[C@H](c1ccc(OCCO)cc1)N1[C@H](c3ccccc3)[C@H](c3ccccc3)OC(=O)[C@H]1[C@@H]2C(=O)N1CCCCCCC1`, the z-score stood at 2.28. As for `COCC(=C=CC[C@@H](O)c1ccc(OCCO)cc1)C[C@@H](O)COCc1ccccc1`, the z-score was -2.03. As for `COC(=O)[C@@H]1N=C(c2ccc(OCCCO)cc2)O[C@@H]1c1ccccc1CN=[N+]=[N-]`, the z-score is 0.0949. The same measure, in the same setting: the result for `C=C(COC)C(=O)CC[C@@H](OC(C)=O)c1ccc(OCCO)cc1` reads -0.112; that for `O=C(NCCO)C1=C[C@H](Oc2ccccc2I)[C@@H](O)[C@H](NCc2ccc(F)cc2)C1`, -3.29. As for `O=C1O[C@@H](c2ccccc2)[C@@H](c2ccccc2)N2[C@@H](c3ccc(OCCO)cc3)[C@]3(C(=O)Nc4ccc(C#CCCO)cc43)[C@@H](C(=O)Nc3nc4ccccc4s3)[C@H]12`, the z-score was determined as 1.52.
